These compounds were tested against NADPH oxidase 2 (Homo sapiens) (UniProt P04839) (assay: compounds shifting NOX2 Amplex Red fluorescence – cell-based, HEK293-NOX2, PMA-stimulated, NOX inhibitor project, primary screen (AID 1159; note: test concentration not given here)). Settings: 45 min, higher = more signal, called active from +8 up or from −8 down.
NADPH oxidase 2 (Homo sapiens), sequence (P04839 whole entry, looked up): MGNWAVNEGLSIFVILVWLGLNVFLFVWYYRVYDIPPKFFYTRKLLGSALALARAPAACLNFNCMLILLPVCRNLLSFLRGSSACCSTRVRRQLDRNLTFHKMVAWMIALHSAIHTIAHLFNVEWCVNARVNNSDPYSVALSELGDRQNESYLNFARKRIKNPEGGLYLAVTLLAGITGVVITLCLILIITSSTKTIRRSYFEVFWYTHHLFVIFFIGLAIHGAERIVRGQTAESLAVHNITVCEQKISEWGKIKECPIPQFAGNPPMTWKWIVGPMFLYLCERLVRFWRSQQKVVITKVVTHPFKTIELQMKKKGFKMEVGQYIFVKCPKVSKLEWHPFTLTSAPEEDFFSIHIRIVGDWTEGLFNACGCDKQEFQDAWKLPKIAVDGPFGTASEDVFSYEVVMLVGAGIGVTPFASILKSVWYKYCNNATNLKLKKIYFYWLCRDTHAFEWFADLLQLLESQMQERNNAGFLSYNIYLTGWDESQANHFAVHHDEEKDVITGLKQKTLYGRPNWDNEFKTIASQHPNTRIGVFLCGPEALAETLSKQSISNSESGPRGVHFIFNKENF

z-score, inactive:
CC1CC/C=C\[C@H]2OC34C=CCN(c5ccc(Cl)cc5)C(=O)[C@H]3N(C(CO)C(C)C)C(=O)[C@]4(C)C2C(=O)O1 (some centres undefined) 1.86
C=CCC(OC(C)=O)[C@@H]1[C@@H](N(Cc2cccc3ccccc23)C(=O)Cc2ccc(F)cc2)c2cc(OCCCO)ccc2N1C(=O)Cc1ccc(OC)cc1 (some centres undefined) -0.973
COC(=O)[C@]1(Cc2ccccc2CN=[N+]=[N-])N=C(c2ccc(OCCCO)cc2)O[C@@H]1c1ccccc1 -2.2
CCCc1cc2c(n1Cc1ccc(OC)cc1)C(C)C1CN(C(=O)c3ccccc3)C(C)(C(=O)OC)C21 (centres undefined) -1.55
CN(C)C(=O)[C@@]1(CCC(=O)OC(C)(C)C)N=C(c2ccc(OCCCO)cc2)O[C@H]1c1ccccc1N=[N+]=[N-] -3.57
CCN(CC)c1ccc(N2CC=CC34O[C@@H]5/C=C\CCCOC(=O)C5[C@H]3C(=O)N(CCCCCO)[C@@H]4C2=O)cc1 (some centres undefined) 0.516
COC(=O)[C@@]1(Cc2ccc(F)cc2)[C@H]2c3cc(C(=O)N(C)C)n(CCSCCO)c3C[C@H]2CN1C(=O)c1ccccc1 0.746
C=CCNC(=O)[C@@H]1[C@H]2C(=O)O[C@H](c3ccccc3)[C@H](c3ccccc3)N2[C@H](c2ccc(O)cc2)[C@@]12C(=O)Nc1ccc(C#CCCO)cc12 0.422
COC(=O)C(CC#Cc1ccc2c(c1)[C@]1(C(=O)N2)[C@H](c2ccccc2OCCO)N2[C@H](c3ccccc3)[C@H](c3ccccc3)OC(=O)[C@H]2[C@@H]1C(=O)Nc1nc2ccccc2s1)C(=O)OC 1.04
